Laboratory results taken from PMC8222333, “AsCas12a ultra nuclease facilitates the rapid generation of therapeutic cell medicines”.
Residue numbers refer to the chain shown, from its start.

B1: ATGG (dsDNA)
DNA 1: GCTATCTAGTGCTCAGTACGCACTGATGGAGGAAACTTCTGGCAGGACCAGGTCATGAGATCGGAAGAGCACACGTCTGAACTCCAGTCA
DNA 2: TGACTGGAGTTCAGACGTGTGCTCTTCCGATCTCATGACCTGGTCCTGCCAGAAGTTTCCTCCATCAGTGCGTACTGAGCACTAGATAGC
RNA: AAUUUCUACUCUUGUAGAUAGGAAACUUCUGGCAGGACC
B2: CACG (dsDNA)
DNA 1: B1 DNA 1 with A26C, T27A, G28C
DNA 2: B1 DNA 2 with C63G, A64T, T65G
RNA: B1 RNA
B3: CAAC (dsDNA)
DNA 1: B1 DNA 1 with A26C, T27A, G28A, G29C
DNA 2: B1 DNA 2 with C62G, C63T, A64T, T65G
RNA: B1 RNA
B4: CACA (dsDNA)
DNA 1: B1 DNA 1 with A26C, T27A, G28C, G29A
DNA 2: B1 DNA 2 with C62T, C63G, A64T, T65G
RNA: B1 RNA
B5: CAAT (dsDNA)
DNA 1: B1 DNA 1 with A26C, T27A, G28A, G29T
DNA 2: B1 DNA 2 with C62A, C63T, A64T, T65G
RNA: B1 RNA
B6: CAAG (dsDNA)
DNA 1: B1 DNA 1 with A26C, T27A, G28A
DNA 2: B1 DNA 2 with C63T, A64T, T65G
RNA: B1 RNA
B7: CAGA (dsDNA)
DNA 1: B1 DNA 1 with A26C, T27A, G29A
DNA 2: B1 DNA 2 with C62T, A64T, T65G
RNA: B1 RNA
B8: CAAA (dsDNA)
DNA 1: B1 DNA 1 with A26C, T27A, G28A, G29A
DNA 2: B1 DNA 2 with C62T, C63T, A64T, T65G
RNA: B1 RNA
B9: CACC (dsDNA)
DNA 1: B1 DNA 1 with A26C, T27A, G28C, G29C
DNA 2: B1 DNA 2 with C62G, C63G, A64T, T65G
RNA: B1 RNA

What follows are binders tested against dAsCas12a S542R (Acidaminococcus sp., UniProt U2UMQ6 1-1307, S542R;D908A;E993A;D1235A) (assay: Spec-seq (native PAGE EMSA with sequencing of bound and unbound); 25 mM Tris-HCl pH 7.4, 150 mM KCl, 5 mM MgCl2, 10% glycerol, 1 mM DTT, 40 ng/uL salmon sperm DNA; 400 nM Cas12a, 480 nM crRNA, 50 nM library, 37 C 1 h; native PAGE at room temperature; high values mean tight binding). Settings: protein: recombinant.
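Note: relative affinity from the bound to unbound sequence frequency ratio in Spec-seq.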

Row | Binder | binding signal
1 | B1 | -8.74 lnKA
2 | B2 | -8.68 lnKA
3 | B3 | -8.83 lnKA
4 | B4 | -8.06 lnKA
5 | B5 | -8.59 lnKA
6 | B6 | -8.58 lnKA
7 | B7 | -8.93 lnKA
8 | B8 | -8.57 lnKA
9 | B9 | -8.05 lnKA

Each binder was assayed against d-enCas12a (Acidaminococcus sp., UniProt U2UMQ6 1-1307, E174R;S542R;K548R;D908A;E993A;D1235A) in the same assay as above. Settings: protein: recombinant.

Row | Binder | binding signal
10 | B1 | -5.71 lnKA
11 | B2 | -4.44 lnKA
12 | B3 | -5.54 lnKA
13 | B4 | -2.71 lnKA
14 | B5 | -5.72 lnKA
15 | B6 | -5.75 lnKA
16 | B7 | -5.81 lnKA
17 | B8 | -5.66 lnKA
18 | B9 | -1.94 lnKA

Each binder was assayed against d-enCas12a-Ultra (Acidaminococcus sp., UniProt U2UMQ6 1-1307, E174R;S542R;K548R;M537R;F870L;D908A;E993A;D1235A) in the same assay as above. Settings: protein: recombinant.

Row | Binder | binding signal
19 | B1 | -3.4 lnKA
20 | B2 | -1.41 lnKA
21 | B3 | -3.19 lnKA
22 | B4 | -0.596 lnKA
23 | B5 | -3.43 lnKA
24 | B6 | -3.48 lnKA
25 | B7 | -3.41 lnKA
26 | B8 | -3.35 lnKA
27 | B9 | -0.454 lnKA
